# From the supplement of paper PMC12494721
# Structures can show the parent of a compound that is named as a salt.
# Tests used:
# Details in all cases: incubation time: 27 h, anaerobic, 37 °C;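 for the amine columns active = adjusted P below 0.05 in both replicates with a change the same way and a mean fold change under 0.8 or over 1.25; inactive = the rest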
# [1] = test system: Clostridium sporogenes DSM 1664; assay: growth (OD595) fold change vs plate DMSO controls (fold change (ratio)); higher = more growth
# Method in brief: (§1)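 Shaken 96-well cultures in mGAM, grown anaerobically for 27 h at 37 °C, were read at 595 nm. OD came from blank-subtracted readings, corrected for background with 20 µM compound solutions in water and scaled by a calibration factor of 5. Growth is the fold change versus the plate's median DMSO control. Values average 2 biological replicates, and any fold change above 1.5 is NA.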
# Escherichia coli IAI1 [2] = assay: as above
# Method in brief: as §1
# [3] = test system: Klebsiella aerogenes DSM 30053; assay: as above
# Method in brief: as §1
# [4] = test system: Ruminococcus gnavus DSM 108212; assay: as above
# Method in brief: as §1
# [5] = test system: Klebsiella aerogenes DSM 30053; assay: fold change of Histamine concentration vs plate DMSO controls (fold change (ratio)); higher = more amine produced, active = hit call of the paper (significant change in both replicates, either direction)
# Method in brief: (§2)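 Each value is the fold change relative to DMSO-only wells on the same plate. Four gut bacterial strains were grown anaerobically in mGAM at 37 °C for 27 h in 80 µL wells, starting at OD 0.1 before a 1:1 dilution, with compounds at 20 µM final (sweeteners 50 µM). Whole cultures were extracted with cold acetonitrile/methanol containing 0.1% formic acid, centrifuged, and amines were quantified by LC–triple-quadrupole MS (dynamic MRM) against external calibration curves with within-batch drift correction. Values are means of 2 biological replicates.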
# [6] = test system: Clostridium sporogenes DSM 1664; assay: fold change of Tryptamine concentration vs plate DMSO controls (fold change (ratio)); higher = more amine produced, active = hit call of the paper (significant change in both replicates, either direction)
# Method in brief: as §2
# [7] = test system: Ruminococcus gnavus DSM 108212; assay: as above
# Method in brief: as §2
# Escherichia coli IAI1 [8] = assay: fold change of Putrescine concentration vs plate DMSO controls (fold change (ratio)); higher = more amine produced, active = hit call of the paper (significant change in both replicates, either direction)
# Method in brief: as §2
# [9] = test system: Klebsiella aerogenes DSM 30053; assay: as above
# Method in brief: as §2
# Escherichia coli IAI1 [10] = assay: fold change of Cadaverine concentration vs plate DMSO controls (fold change (ratio)); higher = more amine produced, active = hit call of the paper (significant change in both replicates, either direction)
# Method in brief: as §2
# [11] = test system: Klebsiella aerogenes DSM 30053; assay: as above
# Method in brief: as §2
# [12] = test system: Ruminococcus gnavus DSM 108212; assay: fold change of 2-Phenylethylamine concentration vs plate DMSO controls (fold change (ratio)); higher = more amine produced, active = hit call of the paper (significant change in both replicates, either direction)
# Method in brief: as §2
SMILES,growth [1],growth (Escherichia coli IAI1 [2]),growth [3],growth [4],fold change of Histamine concentration [5],fold change of Tryptamine concentration [6],fold change of Tryptamine concentration [7],fold change of Putrescine concentration (Escherichia coli IAI1 [8]),fold change of Putrescine concentration [9],fold change of Cadaverine concentration (Escherichia coli IAI1 [10]),fold change of Cadaverine concentration [11],fold change of 2-Phenylethylamine concentration [12]
CC(CN(C)C)CN1c2ccccc2CCc2ccccc21 (configuration not stated) [Trimipramine maleate salt] (20 µM),0.87,0.987,0.974,0.826,0.994 (inactive),0.985 (inactive),0.998 (inactive),0.961 (inactive),1.01 (inactive),1.04 (inactive),1 (inactive),1.02 (inactive)
S=C([S-])NCCNC(=S)[S-].S=C([S-])NCCNC(=S)[S-].[Mn+2].[Zn+2] (20 µM),0.889,0.959,0.994,1.01,0.985 (inactive),1.14 (inactive),1.12 (inactive),1.02 (inactive),0.852 (inactive),0.85 (inactive),1.07 (inactive),1.21 (inactive)
CCOc1ccccc1OC(c1ccccc1)C1CNCCO1 (configuration not stated) [Reboxetine mesylate] (20 µM),1.03,1.16,1.07,1.08,1.01 (inactive),0.997 (inactive),1.04 (inactive),1.03 (inactive),1.01 (inactive),0.926 (inactive),1 (inactive),1.03 (inactive)
O=C1CCC(N2C(=O)c3ccccc3C2=O)C(=O)N1 (configuration not stated) [Thalidomide] (20 µM),1.13,0.98,1.04,1.15,1 (inactive),1 (inactive),0.971 (inactive),0.97 (inactive),1.02 (inactive),1.02 (inactive),1 (inactive),0.981 (inactive)
CC1(C)O[C@@H]2C[C@H]3[C@@H]4CCC5=CC(=O)C=C[C@]5(C)[C@H]4[C@@H](O)C[C@]3(C)[C@]2(C(=O)CO)O1 [Desonide] (20 µM),0.99,1.02,1.01,1.21,1.05 (inactive),1.18 (inactive),1.14 (inactive),0.903 (inactive),0.991 (inactive),0.893 (inactive),0.997 (inactive),1.23 (inactive)
CC(=O)S[C@@H]1CC2=CC(=O)CC[C@]2(C)[C@H]2CC[C@@]3(C)[C@@H](CC[C@@]34CCC(=O)O4)[C@H]12 [Spironolactone] (20 µM),1.1,0.915,0.916,0.833,1 (inactive),1.03 (inactive),1.06 (inactive),1.02 (inactive),1.01 (inactive),1.02 (inactive),1 (inactive),1.01 (inactive)
CC[C@H]1OC(=O)[C@H](C)[C@@H](O[C@H]2C[C@@](C)(OC)[C@@H](O)[C@H](C)O2)[C@H](C)[C@@H](O[C@@H]2O[C@H](C)C[C@H](N(C)C)[C@H]2O)[C@](C)(O)C[C@@H](C)CN(C)[C@H](C)[C@@H](O)[C@]1(C)O [Azithromycin] (20 µM),0,0.212,0.39,0.162,0.0612 (active),0.0425 (active),0.0983 (active),0.366 (inactive),0.425 (active),0.633 (active),0.99 (inactive),0.115 (active)
COc1ccc2[nH]cc(CCNC(C)=O)c2c1 [Melatonin] (20 µM),0.916,0.932,1.06,0.789,0.94 (inactive),1.03 (inactive),1.01 (inactive),0.98 (inactive),0.999 (inactive),0.999 (inactive),1 (inactive),0.98 (inactive)
OC[C@@H](O)[C@@H](O[C@@H]1O[C@H](CO)[C@H](O)[C@H](O)[C@H]1O)[C@H](O)[C@@H](O)CO [Lactitol] (50 µM),1.13,0.949,1.01,0.988,0.988 (inactive),0.997 (inactive),0.891 (inactive),0.938 (inactive),1.02 (inactive),0.997 (inactive),0.998 (inactive),0.858 (inactive)
COc1cc(C(=O)NS(=O)(=O)c2ccccc2C)ccc1Cc1cn(C)c2ccc(NC(=O)OC3CCCC3)cc12 [Zafirlukast] (20 µM),0.542,0.946,0.99,0.355,1.05 (inactive),0.371 (active),0.582 (active),0.977 (inactive),1.02 (inactive),1.02 (inactive),1.01 (inactive),0.814 (inactive)
Nc1nc2c(ncn2COC(CO)CO)c(=O)[nH]1 [Ganciclovir] (20 µM),0.925,0.989,0.946,1.07,1.04 (inactive),1.06 (inactive),0.974 (inactive),1.02 (inactive),1.02 (inactive),1.03 (inactive),0.999 (inactive),0.954 (inactive)
NC(=O)OCC(COC(N)=O)c1ccccc1 [Felbamate] (20 µM),1.07,0.986,0.988,0.902,0.989 (inactive),1.02 (inactive),1.05 (inactive),1 (inactive),0.993 (inactive),1.05 (inactive),0.985 (inactive),1.07 (inactive)
CCSc1ccc2c(c1)N(CCCN1CCN(C)CC1)c1ccccc1S2 [Thiethylperazine maleate] (20 µM),1.26,1.05,1.17,0.847,1.01 (inactive),0.971 (inactive),0.851 (inactive),1.07 (inactive),1.07 (inactive),1.06 (inactive),1.05 (inactive),0.915 (inactive)
CCN(CC)C(=O)C1(c2ccccc2)CC1CN (configuration not stated) [Milnacipran hydrochloride] (20 µM),1,1.02,1.03,1.16,0.968 (inactive),1.11 (inactive),1.09 (inactive),0.94 (inactive),0.958 (inactive),0.895 (inactive),1.04 (inactive),1.12 (inactive)
NS(=O)(=O)c1cc(C(=O)O)cc(N2CCCC2)c1Oc1ccccc1 [Piretanide] (20 µM),1.09,0.987,0.997,0.955,1.01 (inactive),1.11 (inactive),1.1 (inactive),0.974 (inactive),1.04 (inactive),1.06 (inactive),1.08 (inactive),1.23 (inactive)
CCCNC(C)(C)COC(=O)c1ccccc1 [Meprylcaine hydrochloride] (20 µM),0.985,1.02,0.991,1.17,1.02 (inactive),1.01 (inactive),1.04 (inactive),1.01 (inactive),1 (inactive),1.04 (inactive),0.991 (inactive),1.01 (inactive)
COc1cc(Nc2c(C#N)cnc3cc(OCCCN4CCN(C)CC4)c(OC)cc23)c(Cl)cc1Cl [Bosutinib] (20 µM),0.991,0.99,1.05,1.16,0.973 (inactive),0.96 (inactive),0.942 (inactive),1.02 (inactive),1 (inactive),1.02 (inactive),1.01 (inactive),0.989 (inactive)
COc1cc(OC)c(C(=O)CCCN2CCCC2)c(OC)c1 [Buflomedil hydrochloride] (20 µM),1.11,1.03,0.965,0.743,1.08 (inactive),1.08 (inactive),1.03 (inactive),1.04 (inactive),1.02 (inactive),1.03 (inactive),0.997 (inactive),0.992 (inactive)
OC[C@H]1O[C@H](O[C@]2(CCl)O[C@H](CCl)[C@@H](O)[C@@H]2O)[C@H](O)[C@@H](O)[C@H]1Cl [Sucralose] (50 µM),1,0.927,1.03,1.36,0.892 (inactive),1.28 (active),1.11 (inactive),0.948 (inactive),0.943 (inactive),1.09 (inactive),1.06 (inactive),1.2 (inactive)
CC(=O)N[C@@H](CC(C)C)C(=O)O [N-Acetyl-L-leucine] (20 µM),1.1,0.831,0.991,1,0.86 (inactive),0.964 (inactive),1.03 (inactive),0.892 (inactive),1.01 (inactive),1.07 (inactive),1.03 (inactive),1.04 (inactive)
"OC(CCN1CCCCC1)(c1ccccc1)C1CCCCC1 (configuration not stated) [Trihexyphenidyl-D,L hydrochloride] (20 µM)",1.05,1.11,1.02,0.865,0.954 (inactive),1.01 (inactive),0.874 (inactive),1.17 (inactive),0.97 (inactive),0.697 (inactive),0.984 (inactive),0.92 (inactive)
